A short description of test [1]: ATG_GLI_CIS: Attagene CIS-FACTORIAL HepG2 Assay for human Zinc Finger Protein GLI1 (AID 2282945). The following applies: HepG2, Attagene cis-factorial reporter mRNA, GLI element; actives raise or lower the signal. The gist of the method: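 HepG2 cells transiently transfected with cis-promoter multiplexed reporter units report endogenous transcription factor activity. After 24 h chemical exposure, reporter mRNA was quantified by RT-PCR, 6-FAM labelling, HpaI digestion and capillary electrophoresis, with bidirectional fitting against DMSO.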

Test [2] is described as follows: ATG_GRE_CIS: Attagene CIS-FACTORIAL HepG2 Assay for human Glucocorticoid Response Elements (GRE) (AID 2282947). The following applies: HepG2 GRE cis-reporter, Attagene multiplex mRNA; actives raise or lower the signal. An outline of the steps:
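HepG2, transient cis-reporter transfection, 24 h. Reporter mRNA: RT-PCR then CE, fluorescence. Fit both directions vs DMSO.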

Test [3] in a line: ATG_ISRE_CIS: Attagene CIS-FACTORIAL HepG2 Assay for human Interferon Regulatory Factor 1 (IRF1) binding to an Interferon-Stimulated Response Element (ISRE) (AID 2282948). The following applies: HepG2 ISRE cis-reporter (Attagene), mRNA transcription readout; actives raise or lower the signal. The gist of the method: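 Read-out: fluorescent RT-PCR products resolved by capillary electrophoresis, reporting endogenous transcription factor activity via ISRE-driven reporter mRNA in transfected HepG2 cells dosed for 24 h; gain or loss fitted relative to DMSO.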

Test [4] is described as follows: ATG_M_32_CIS: Attagene CIS-FACTORIAL HepG2 Assay for M32 Transcription Factor (Internal Marker) (AID 2282949).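 Note: background control marker of the multiplexed CIS panel rather than a real target.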 The following applies: HepG2 Attagene cis-factorial M32 reporter, mRNA; actives raise or lower the signal. The gist of the method:
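Using DMSO as baseline, bidirectional curve fits were applied to reporter mRNA signals. These came from transiently transfected HepG2 cells exposed for 24 h, with RNA analysed by RT-PCR, FAM primer extension, HpaI digestion and CE.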

Test [5] can be described thus: ATG_M_06_CIS: Attagene CIS-FACTORIAL HepG2 Assay for M06 Transcription Factor (Internal Marker) (AID 2282950). Conditions: HepG2 Attagene CIS-FACTORIAL M06 internal marker reporter; actives raise or lower the signal. An outline of the steps: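 Serves as a background control readout. Transfected HepG2 exposed to compounds for 24 h, then reporter transcripts quantified by fluorescent RT-PCR and capillary electrophoresis. Both directions fitted against DMSO baseline.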

Test [6] deals with Hepatocyte nuclear factor 6 (Homo sapiens) (UniProt Q9UBC0). In words: ATG_HNF6_CIS: Attagene CIS-FACTORIAL HepG2 Assay for human Hepatocyte Nuclear Factor 6 (HNF6) (AID 2282952). The following applies: HepG2 Attagene cis-factorial HNF6 reporter transcription; actives raise or lower the signal. The gist of the method: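 Endogenous factor activity read in transiently transfected HepG2 via promoter-regulated reporter transcripts. RNA harvested 24 h post-dosing, reverse-transcribed, PCR-amplified, FAM-labelled, HpaI-digested and resolved by capillary electrophoresis; fitted in both directions against DMSO.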

Test [7] addresses Heat shock factor protein 1 (Homo sapiens) (UniProt Q00613). In words: ATG_HSE_CIS: Attagene CIS-FACTORIAL HepG2 Assay for human Heat Shock Transcription Factor 1 (HSE) (AID 2282953). The following applies: HepG2 HSE cis-reporter, Attagene RNA transcription; actives raise or lower the signal. An outline of the steps: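 Endogenous transcription factor activity in transiently transfected HepG2, read as reporter mRNA by RT-PCR with fluorescent capillary electrophoresis after 24 h. Gain or loss of signal fitted versus DMSO baseline.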

Test [8] is described as follows: ATG_MRE_CIS: Attagene CIS-FACTORIAL HepG2 Assay for human Metal Responsive Element (MRE) (AID 2282954). Conditions: HepG2 MRE cis-reporter transcription, Attagene multiplex; actives raise or lower the signal. The gist of the method: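 Readout: capillary electrophoresis of 6-FAM-labelled, HpaI-digested RT-PCR reporter products. System: HepG2 cells carrying transient multiplexed cis reporters, dosed 24 h. Analysis: bidirectional fit, DMSO baseline.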

Test [9] deals with Paired box protein Pax-6 (Homo sapiens) (UniProt P26367). In words: ATG_Pax6_CIS: Attagene CIS-FACTORIAL HepG2 Assay for human Paired Box 6 (PAX6) (AID 2282956). Conditions: HepG2 CIS-FACTORIAL PAX6 reporter transcription, RNA readout; actives raise or lower the signal. An outline of the steps:
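Readout: reporter transcript fluorescence after RT-PCR and capillary electrophoresis. Cells: HepG2, transiently transfected with cis-regulated MRTUs. Exposure 24 h. Gain or loss of signal fitted bidirectionally relative to DMSO.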

A short description of test [10]: ATG_PPRE_CIS: Attagene CIS-FACTORIAL HepG2 Assay for human Peroxisome Proliferator-activated Response Element (PPRE) (AID 2282958). The following applies: HepG2 PPRE cis-element reporter, Attagene transcription factor profiling; actives raise or lower the signal. The gist of the method: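 After human HepG2 hepatoma cells were transiently transfected with cis-promoter reporter constructs, they were exposed to test chemicals for 24 hours. Reporter RNA was then reverse-transcribed, PCR-amplified, FAM-labeled, HpaI-digested and quantified by capillary electrophoresis.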

Test [11] can be described thus: ATG_RORE_CIS: Attagene CIS-FACTORIAL HepG2 Assay for human RAR-related Orphan Receptor Element (RORE) (AID 2282959). Conditions: HepG2 Attagene cis-factorial RORE reporter, mRNA; actives raise or lower the signal. An outline of the steps: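 Measured here: transcript induction of a cis-regulated reporter in HepG2 cells transiently transfected via FuGene 6. After 24 h, RNA was processed by RT-PCR and fluorescent capillary electrophoresis; DMSO defined baseline activity.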

Test [12] can be described thus: ATG_Sox_CIS: Attagene CIS-FACTORIAL HepG2 Assay for human SRY-box transcription factor (SOX) (AID 2282960). Conditions: HepG2 Attagene cis-factorial SOX reporter, mRNA; actives raise or lower the signal. An outline of the steps: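 Using transiently transfected HepG2 cells, reporter transcription driven by cis elements was assessed 24 h after dosing. Signal was fluorescence of capillary-separated RT-PCR products, with DMSO defining baseline activity.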

The target in test [13] is Transcription factor Sp1 (Homo sapiens) (UniProt P08047). Put plainly: ATG_Sp1_CIS: Attagene CIS-FACTORIAL HepG2 Assay for human Specificity Protein 1 (Sp1) (AID 2282961). Conditions: HepG2 Sp1 cis-reporter transcription, actives raise or lower the signal. The gist of the method:
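After transient transfection of HepG2 cells with cis-promoter reporter units and 24 h chemical treatment, reporter transcripts were quantified by RT-PCR and capillary electrophoresis fluorescence. Gain- and loss-of-signal fitted against DMSO.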

Test [14] addresses Signal transducer and activator of transcription 3 (Homo sapiens) (UniProt P40763). Put plainly: ATG_STAT3_CIS: Attagene CIS-FACTORIAL HepG2 Assay for human Signal Transducer and Activator of Transcription 3 (STAT3) (AID 2282963). Conditions: HepG2, Attagene cis-factorial STAT3 reporter transcription; actives raise or lower the signal. The gist of the method: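 Uses human liver HepG2 transiently carrying cis-regulated reporter transcription units. Following 24 h dosing, reporter mRNA induction was detected by RT-PCR and capillary electrophoresis, analysed bidirectionally versus DMSO.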

Test [15] in a line: ATG_TA_CIS: Attagene CIS-FACTORIAL HepG2 Assay for human TA Basal Promoter (AID 2282964). The following applies: HepG2 Attagene CIS-factorial TA basal promoter reporter; actives raise or lower the signal. The gist of the method:
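Background-control readout: TA basal promoter reporter mRNA, fitted in both directions relative to DMSO. Measured by RT-PCR and capillary electrophoresis 24 hours after treating HepG2 human liver cells transiently carrying multiplexed cis-regulated reporter constructs.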

In test [16] the target is Hypoxia-inducible factor 1-alpha (Homo sapiens) (UniProt Q16665). In words: ATG_HIF1a_CIS: Attagene CIS-FACTORIAL HepG2 Assay for human Hypoxia Inducible Factor 1 (HIF1A) (AID 2282951). Conditions: HepG2 Attagene cis-factorial HIF1a reporter transcription; actives raise or lower the signal. An outline of the steps:
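Endogenous-TF cis reporter readout, human HepG2 cells, 24 h incubation; mRNA detected via RT-PCR and capillary electrophoresis fluorescence; DMSO-normalised bidirectional fitting.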

A short description of test [17]: ATG_PXRE_CIS: Attagene CIS-FACTORIAL HepG2 Assay for human Pregnane X Receptor Element (PXRE) (AID 2282957). The following applies: HepG2 Attagene CIS-FACTORIAL PXRE reporter, mRNA; actives raise or lower the signal. An outline of the steps:
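Reporter transcripts under endogenous PXR-responsive cis-regulation quantified from total RNA of transfected HepG2 cells 24 h post-dosing, via RT-PCR with fluorescent primer extension and capillary electrophoresis. Gain or loss of signal fitted against DMSO baseline.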

Test [18] in a line: ATG_SREBP_CIS: Attagene CIS-FACTORIAL HepG2 Assay for human Sterol Regulatory Element Binding (SREBP) (AID 2282962). Conditions: HepG2 Attagene cis-factorial SREBP reporter, mRNA; actives raise or lower the signal. The gist of the method: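 Readout: fluorescent reporter-transcript peaks resolved by capillary electrophoresis after RT-PCR. Cells were human HepG2 carrying transfected cis-promoter reporter constructs, dosed for 24 h. Gain or loss of signal was fitted against DMSO controls.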

Test [19] in a line: ATG_PBREM_CIS: Attagene CIS-FACTORIAL HepG2 Assay for human Phenobarbital-responsive Enhancer Module (PBREM) (AID 2282955). Conditions: HepG2 PBREM cis-reporter, Attagene multiplexed transcription; actives raise or lower the signal. The gist of the method:
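Readout: reporter mRNA, fluorescent RT-PCR fragments separated by capillary electrophoresis. System: HepG2 transiently transfected with cis-regulated reporter units. Exposure: 24 h. Analysis: bidirectional, DMSO baseline.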

Calls of active or inactive are those of the source. Rule for the calls: active = hit-call score of the fitted dose curve at least 0.9, where 1 is the maximum; inactive = score below 0.9.

Signal transducer and activator of transcription 3 (Homo sapiens), sequence (P40763 whole entry, looked up): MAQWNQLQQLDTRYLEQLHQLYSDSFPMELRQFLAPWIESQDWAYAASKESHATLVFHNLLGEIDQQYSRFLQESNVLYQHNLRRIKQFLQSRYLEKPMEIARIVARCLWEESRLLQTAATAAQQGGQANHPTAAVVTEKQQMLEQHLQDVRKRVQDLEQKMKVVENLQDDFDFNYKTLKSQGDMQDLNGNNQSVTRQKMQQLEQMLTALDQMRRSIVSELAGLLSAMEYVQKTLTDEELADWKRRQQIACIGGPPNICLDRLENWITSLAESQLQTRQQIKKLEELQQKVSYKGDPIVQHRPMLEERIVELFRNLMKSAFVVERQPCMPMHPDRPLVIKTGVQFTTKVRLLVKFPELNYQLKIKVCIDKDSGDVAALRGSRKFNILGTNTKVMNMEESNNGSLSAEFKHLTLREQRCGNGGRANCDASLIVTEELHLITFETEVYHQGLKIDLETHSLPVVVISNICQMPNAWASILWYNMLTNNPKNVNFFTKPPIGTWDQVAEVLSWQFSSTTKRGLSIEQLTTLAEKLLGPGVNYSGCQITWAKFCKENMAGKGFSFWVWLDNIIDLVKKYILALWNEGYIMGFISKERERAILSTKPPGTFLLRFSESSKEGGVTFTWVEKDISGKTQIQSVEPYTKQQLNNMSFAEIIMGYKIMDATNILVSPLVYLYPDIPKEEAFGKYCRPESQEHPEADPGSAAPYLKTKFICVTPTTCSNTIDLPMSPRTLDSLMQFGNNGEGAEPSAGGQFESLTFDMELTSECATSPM
Heat shock factor protein 1 (Homo sapiens), sequence (Q00613 whole entry, looked up): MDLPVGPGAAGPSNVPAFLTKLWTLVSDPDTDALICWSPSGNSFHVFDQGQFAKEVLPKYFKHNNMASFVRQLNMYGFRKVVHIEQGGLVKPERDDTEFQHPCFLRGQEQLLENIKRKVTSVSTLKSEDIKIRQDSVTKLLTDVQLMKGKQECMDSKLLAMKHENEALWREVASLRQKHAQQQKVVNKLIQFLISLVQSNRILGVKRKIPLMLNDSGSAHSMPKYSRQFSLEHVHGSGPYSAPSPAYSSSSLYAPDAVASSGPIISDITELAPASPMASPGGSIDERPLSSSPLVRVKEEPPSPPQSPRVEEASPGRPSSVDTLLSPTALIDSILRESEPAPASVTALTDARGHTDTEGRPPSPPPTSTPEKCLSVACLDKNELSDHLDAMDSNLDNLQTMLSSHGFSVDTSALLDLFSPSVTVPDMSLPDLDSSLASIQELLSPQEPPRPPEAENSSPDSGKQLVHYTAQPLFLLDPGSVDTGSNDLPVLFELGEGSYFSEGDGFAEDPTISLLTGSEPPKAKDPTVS
Hypoxia-inducible factor 1-alpha (Homo sapiens), sequence (Q16665 whole entry, looked up): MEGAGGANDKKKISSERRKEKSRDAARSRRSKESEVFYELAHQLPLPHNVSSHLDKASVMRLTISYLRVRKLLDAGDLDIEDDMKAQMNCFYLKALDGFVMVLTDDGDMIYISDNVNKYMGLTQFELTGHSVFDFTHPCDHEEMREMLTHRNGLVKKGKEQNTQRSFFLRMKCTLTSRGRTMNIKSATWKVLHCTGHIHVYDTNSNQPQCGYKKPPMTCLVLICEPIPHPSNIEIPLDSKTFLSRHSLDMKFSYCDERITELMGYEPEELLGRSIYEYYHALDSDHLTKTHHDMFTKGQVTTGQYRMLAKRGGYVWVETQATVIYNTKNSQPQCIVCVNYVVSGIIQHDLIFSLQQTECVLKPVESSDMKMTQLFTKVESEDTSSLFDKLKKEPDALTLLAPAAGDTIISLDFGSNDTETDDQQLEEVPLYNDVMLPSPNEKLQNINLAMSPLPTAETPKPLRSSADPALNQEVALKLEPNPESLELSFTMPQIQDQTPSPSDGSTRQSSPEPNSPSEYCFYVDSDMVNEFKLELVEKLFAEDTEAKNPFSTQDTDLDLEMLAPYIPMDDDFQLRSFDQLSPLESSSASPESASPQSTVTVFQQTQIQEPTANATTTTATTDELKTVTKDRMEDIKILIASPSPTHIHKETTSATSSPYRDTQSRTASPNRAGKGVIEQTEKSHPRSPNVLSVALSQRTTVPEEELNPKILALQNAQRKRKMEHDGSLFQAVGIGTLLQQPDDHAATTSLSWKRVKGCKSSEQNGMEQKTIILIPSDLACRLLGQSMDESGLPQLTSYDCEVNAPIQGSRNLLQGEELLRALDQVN
Paired box protein Pax-6 (Homo sapiens), sequence (P26367 whole entry, looked up): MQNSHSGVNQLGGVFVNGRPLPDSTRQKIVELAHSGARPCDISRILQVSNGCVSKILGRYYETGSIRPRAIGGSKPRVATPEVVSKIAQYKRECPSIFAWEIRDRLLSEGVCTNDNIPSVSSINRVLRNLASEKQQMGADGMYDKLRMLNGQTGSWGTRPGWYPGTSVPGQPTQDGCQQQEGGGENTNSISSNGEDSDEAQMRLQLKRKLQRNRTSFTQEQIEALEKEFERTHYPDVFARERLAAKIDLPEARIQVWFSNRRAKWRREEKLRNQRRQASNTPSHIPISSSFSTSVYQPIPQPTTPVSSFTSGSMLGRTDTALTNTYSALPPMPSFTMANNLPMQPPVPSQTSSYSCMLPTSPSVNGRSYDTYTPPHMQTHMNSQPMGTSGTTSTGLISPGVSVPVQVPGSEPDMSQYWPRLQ
Transcription factor Sp1 (Homo sapiens), sequence (P08047 whole entry, looked up): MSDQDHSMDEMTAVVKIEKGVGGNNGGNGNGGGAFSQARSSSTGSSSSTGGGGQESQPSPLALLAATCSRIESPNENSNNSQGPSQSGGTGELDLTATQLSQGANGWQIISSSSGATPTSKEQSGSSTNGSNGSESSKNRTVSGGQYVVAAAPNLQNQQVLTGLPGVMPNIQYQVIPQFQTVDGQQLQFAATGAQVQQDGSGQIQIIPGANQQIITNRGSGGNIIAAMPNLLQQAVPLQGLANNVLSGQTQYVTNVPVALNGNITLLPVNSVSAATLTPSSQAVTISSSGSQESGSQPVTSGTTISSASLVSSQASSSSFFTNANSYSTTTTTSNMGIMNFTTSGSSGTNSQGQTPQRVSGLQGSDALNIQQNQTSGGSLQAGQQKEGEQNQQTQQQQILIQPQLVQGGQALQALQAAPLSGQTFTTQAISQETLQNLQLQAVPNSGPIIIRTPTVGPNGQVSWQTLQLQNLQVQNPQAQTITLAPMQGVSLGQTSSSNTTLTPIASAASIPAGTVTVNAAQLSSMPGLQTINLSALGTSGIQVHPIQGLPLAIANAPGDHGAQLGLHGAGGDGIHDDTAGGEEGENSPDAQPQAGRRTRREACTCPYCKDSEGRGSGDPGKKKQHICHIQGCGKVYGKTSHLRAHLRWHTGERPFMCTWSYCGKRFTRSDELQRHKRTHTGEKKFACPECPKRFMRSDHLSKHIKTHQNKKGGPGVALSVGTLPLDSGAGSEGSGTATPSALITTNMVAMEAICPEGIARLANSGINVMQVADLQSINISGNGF
Hepatocyte nuclear factor 6 (Homo sapiens), sequence (Q9UBC0 whole entry, looked up): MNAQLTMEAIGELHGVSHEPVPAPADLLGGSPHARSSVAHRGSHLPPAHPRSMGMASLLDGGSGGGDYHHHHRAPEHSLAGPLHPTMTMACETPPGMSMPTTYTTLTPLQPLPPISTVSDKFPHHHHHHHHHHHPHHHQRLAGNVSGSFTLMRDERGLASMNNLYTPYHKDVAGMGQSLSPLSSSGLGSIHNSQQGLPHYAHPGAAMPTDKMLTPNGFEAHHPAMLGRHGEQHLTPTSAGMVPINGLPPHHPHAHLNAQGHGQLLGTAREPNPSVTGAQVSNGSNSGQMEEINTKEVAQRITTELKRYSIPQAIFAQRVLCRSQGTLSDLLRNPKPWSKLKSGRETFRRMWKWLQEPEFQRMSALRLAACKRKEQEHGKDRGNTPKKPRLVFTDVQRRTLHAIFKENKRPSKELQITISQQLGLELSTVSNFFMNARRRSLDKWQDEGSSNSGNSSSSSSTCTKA

In the case of `CC(=O)c1ccc(S(=O)(=O)NC(=O)NC2CCCCC2)cc1`, the compound was called inactive in test [1], in test [2], in test [3], in test [4], in [5] and in test [6]. Besides, the result in test [7], in test [8], in test [9], in test [10], in test [11] and in [12] was inactive. The compound was called inactive in [13], in test [14] and in [15].

The term AC50 denotes the concentration giving half of the maximal activity seen. Turning to `CCCCCCCCCCCC(C)=O`, the AC50 was 166 µM (active) in test [1]; 123 µM (active) in test [6]; 25.6 µM (active) in test [17]; 159 µM (active) in [10]; 154 µM (active) in test [13]; 141 µM (active) in [18]. Moreover, the outcome in [2], in test [3], in test [4], in [16], in test [7] and in [9] was inactive. The result in test [11], in test [12], in [14] and in test [15] was inactive.

In the case of `Cc1c(Cl)cccc1Cl`, the compound was classed as inactive in [1], in [2], in [3], in test [5], in test [16] and in [6]. Besides, the call in test [7], in test [19], in test [9], in [17], in test [11] and in test [13] was inactive. Moreover, the result in [18], in [14] and in test [15] was inactive.

As for `COC(=O)C=Cc1ccccc1`, the outcome in [1], in test [3], in [4], in [16], in test [6] and in test [7] was inactive. In addition, the compound was classed as inactive in test [8], in [19], in test [9], in test [17], in test [11] and in [12]. In addition, the compound was classed as inactive in [13], in test [18], in [14] and in test [15].

With `C=C[Si](OCCOC)(OCCOC)OCCOC`, the compound was called inactive in test [1], in test [3], in [4], in [5], in test [16] and in test [6]. Besides, the compound was classed as inactive in [8], in test [19], in [10], in test [12], in [13] and in test [18]. Also, the compound was called inactive in test [14] and in test [15]. In addition, in test [17], the AC50 was 1.74 µM (active).

For `CCCCOCCOCCOC(C)=O`, the outcome in [1], in [3], in test [5], in [16], in test [6] and in test [7] was inactive. Further, the compound was classed as inactive in test [8], in [19], in [9], in [17], in [12] and in [13]. In addition, the result in test [18], in test [14] and in test [15] was inactive.

Take `O=C(Cl)c1ccc(C(=O)Cl)cc1`: the outcome in test [1], in test [3], in test [16], in [6], in [7] and in test [8] was inactive. The result in test [19], in test [9], in [17], in test [12], in [13] and in test [18] was inactive. In test [14], the outcome was inactive.

The values are drawn from PubChem BioAssay (EPA / NIEHS).
